# Assay outcomes: PubChem BioAssay, National Center for Advancing Translational Sciences (NCATS)
# Rows were chosen to be rich in hits. Some 10% of all compounds tested hit in one or more screens of this group.
# Pf growth 48h = inhibits P. falciparum growth in the first generation, 48 h; 310,000 compounds, 5.9% hits; Potency, µM (titrated, usually from 28.7 µM), without a hit: at the highest dose activity change, negative = inhibition, usual class: inhibitors; P. falciparum luciferase growth in erythrocytes, 48 h; AID 504832; further: on the % scale 0 is the no-effect control and ±100 the full control effect
#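 A one-generation exposure of luciferase-tagged malaria parasites in RPMI 1640/Albumax erythrocyte culture, 37 C and 5% CO2. Inhibition is inferred from decreased luminescence after adding detection reagent.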
# NS1 function inh = influenza NS1 inhibition; 270,000 compounds, 0.4% hits; Potency, µM (series often up to 46.1 µM), without a hit: at the top dose activity, positive = more growth; AID 2326; calls by dose curve; further: actives are rising curves; nearly all actives have a fitted effect of over 50% in size
#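 Growth recovery, yeast-based: influenza A NS1 expressed in S. cerevisiae causes slow growth, and suppressors are detected by OD600. The parent strain without NS1 is used as positive control.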
# Pf growth 96h = inhibits malaria parasite growth, 96 h | P. falciparum luciferase reporter growth, 96 h | AID 504834 | Potency, µM (highest dose often 28.7 µM), inactives show at the top dose activity change, negative = inhibition, most hits filed as inhibitors | 320,000 compounds, 6.9% hits; further: on the % scale 0 is the no-effect control and ±100 the full control effect
#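 96 h incubation, 37 C, 5% CO2, of luciferase-reporter P. falciparum-infected RBCs (2% hematocrit, 0.05% parasitemia final) with test compounds; endpoint luminescence.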
# SARS PLP yeast = inhibitors of SARS-CoV papain-like protease in yeast; S. cerevisiae expressing SARS-CoV PLpro, growth rescue; 330,000 compounds, 0.19% hits; Potency, µM (doses to about 32.9 µM), inactives show at the highest dose activity, positive = growth rescue, actives largely listed as activators; calls by dose curve; further: 0% is about no effect; nearly all actives have a fitted effect of over 55% in size
# * = called active by the depositor; ? = inconclusive; / = no result shown. Unless noted, the call rests on the fitted dose curve; in most records, active means well fitted inhibition curve with a large enough effect; inconclusive means small, poorly fitted or top-dose-only effect, or another doubt; inactive means no such curve, though single readings can be large or run the other way. Potency means the concentration at half of the fitted maximal effect.
SMILES,Pf growth 48h,NS1 function inh,Pf growth 96h,SARS PLP yeast
CC(C)(O)C(=O)NNC(=S)Nc1cccc(C(F)(F)F)c1,12.6%,4.5%,11.7µM*,-0.4%
CC(Sc1nnc(-c2ccc(Cl)cc2Cl)n1Cc1ccccc1)C(=O)Nc1nccs1 (stereo unspecified),?,-48.2%,9.28µM*,-6.4%
O=C1CCN(S(=O)(=O)c2ccccc2)CCN1CCOCc1ccc(Cl)cc1,45.8%,1.5%,71.0%,-0.5%
O=C(c1ccc(NS(=O)(=O)c2ccc3[nH]c(=O)[nH]c3c2)cc1)N1CCCC(C(F)(F)F)C1 (stereo unspecified),-22.6%,/,41.7%,-3.6%
COc1cccc(/C=N/NC(=O)CNC(=O)COc2cccc(C)c2)c1O,2.94µM*,-2.2%,46.0%,3.6%
COc1ccccc1CNC(=O)Cc1csc(NC(=O)Nc2ccccc2OC)n1,?,/,13.1µM*,-2.0%
CS(=O)(=O)NNC(=O)c1cc2cc3ccccc3nc2s1,2.8%,/,4.65µM*,0.8%
COc1cccc(NC(=O)CN(C)C(=O)c2ccc3c(c2)S(=O)(=O)N=C2CCCCCN23)c1,-0.4%,/,-1.7%,5.5%
CCCCc1nnc2c(N(C)S(=O)(=O)c3ccc(C)cc3)nc3ccccc3n12,?,-2.0%,11.7µM*,0.2%
Cc1ccc(S(=O)(=O)N(C)C)cc1NC(=O)c1cncc(Br)c1,13.1µM*,3.5%,13.1µM*,17.0%
Cc1ccc(S(=O)(=O)NCCNC(=O)CN2CCOCC2)cc1,11.7%,7.4%,40.2%,1.0%
CC1=C(C(=O)Nc2cccc(C(=O)NC3CCCCC3C)c2)SCCO1 (stereo unspecified),-11.5%,-6.2%,9.28µM*,21.1%
CCN(CC)S(=O)(=O)c1ccc(N2CCOCC2)c(NC(=O)COc2ccccc2)c1,9.28µM*,12.4%,?,3.3%
c1cn(-c2ncnc3sc4c(c23)CCCC4)cn1,-4.8%,-12.7%,0.165µM*,-2.9%
COC(=O)c1ccc(N2CCN(CC(=O)c3ccc(-c4ccccc4)cc3)CC2)c([N+](=O)[O-])c1,11.7µM*,-58.6%,?,-8.2%
O=C(O)c1ccc(N2N=C(c3ccccc3)CC2c2ccccc2)cc1 (stereo unspecified),214.1%,-36.1%,6.0%,-22.0%
O=C(CCCO)NNc1c2ccccc2nc2ccccc12,1.47µM*,-3.2%,1.31µM*,-1.5%
Cc1ccc(C(=O)COC(=O)CCN2C(=O)C3C4C=CC(C5CC45)C3C2=O)cc1 (stereo unspecified),38.1%,-30.5%,15.3%,-5.5%
Cc1c(C(=O)NCc2ccccc2CN2CCCC2)oc2ccc(F)cc12,?,/,?,-3.0%
CC(C)c1ccc(NC(=O)CSc2n[nH]c(=O)n2Cc2ccco2)cc1,?,-7.2%,13.1µM*,1.5%
CCOc1ccc(S(=O)(=O)N2CCCCC2)cc1NC(=O)C1=COCCO1,?,/,-20.6%,8.4%
O=C(NCc1ccccc1Cl)C1CCN(S(=O)(=O)c2ccc(N3CCCC3=O)cc2)CC1,?,-0.2%,9.28µM*,1.8%
COc1cccc(C2CC(c3cccc(OC)c3)n3nc(N)nc3N2)c1 (stereo unspecified),1.8%,7.1%,11.7µM*,2.4%
O=C(Nc1cccnc1)c1c(F)c(F)c(F)c(F)c1F,?,-1.3%,/,-2.3%
COc1cccc(C(=O)Nc2cccc(-c3nc4ncccc4o3)c2C)c1,10.9%,-13.1%,81.3%,1.8%
SMILES,Pf growth 48h,NS1 function inh,Pf growth 96h,SARS PLP yeast
CCOc1cc2[nH]c(=O)n(Cc3ccc(C(=O)NCCOC)cc3)c(=O)c2cc1OCC,?,10.6%,?,9.5%
COc1ccccc1NC(=O)C(=O)NCC(c1ccco1)N1CCc2ccccc21 (stereo unspecified),11.7µM*,/,?,-1.6%
CCCCC(=O)Nc1nc2c(OC)ccc(OC)c2s1,/,1.5%,?,0.8%
CCCCCC(=O)N[C@@H](c1ccccc1)[C@@H](O)C(=O)O[C@H]1C[C@@]2(O)[C@@H](OC(=O)c3ccccc3)C3[C@](C)(C(=O)[C@H](O)C(=C1C)C2(C)C)[C@@H](OC1OCC(O)C(O)C1O)C[C@H]1OC[C@@]31OC(C)=O (stereo partly specified),?,-76.6%,0.165µM*,3.7%
CC(C)(C)C(=O)CP(=O)(O)O,/,-0.7%,/,/
CCSc1ccc([C@@H]2[C@@H]3C(=O)N(C)C(=O)[C@@H]3[C@]3(C(=O)OC)CCCCN23)cc1OC,/,/,/,9.1%
CCSc1ccc([C@@H]2[C@H]3C(=O)N(CC)C(=O)[C@H]3[C@]3(C(=O)OC)CCCCN23)cc1,4.15µM*,/,4.65µM*,-2.1%
COc1cc2nc(Nc3ccc(F)cc3)nc(N)c2cc1OC,0.522µM*,-2.7%,27.4%,-1.4%
CCCOC(=O)C1=C(C)NC2=C(C(=O)CC(C)(C)C2)C1c1cccnc1 (stereo unspecified),?,1.3%,10.4µM*,14.2%
